# Reference: the supplement of paper PMC11732987, “Enantioselective OTUD7B fragment discovery through chemoproteomics screening and high-throughput optimisation” (Communications Chemistry, 2025)
# Unmarked numbers belong to inactive results.
# Legend:
# Test in all cases: log2 ratio of Biotin-Ahx-Ub-VS probe labelling (fragment/DMSO); higher = less target engagement (more negative = stronger competition), active = hit call of the paper (q ≤ 0.05, log2 ratio ≤ -1)
# Settings in all cases: compound concentration: 200 uM; treatment time: 3 h
# USP42 = biological target: T1, USP42 (UniProt Q9H9J4)
# T1 sequence (whole entry): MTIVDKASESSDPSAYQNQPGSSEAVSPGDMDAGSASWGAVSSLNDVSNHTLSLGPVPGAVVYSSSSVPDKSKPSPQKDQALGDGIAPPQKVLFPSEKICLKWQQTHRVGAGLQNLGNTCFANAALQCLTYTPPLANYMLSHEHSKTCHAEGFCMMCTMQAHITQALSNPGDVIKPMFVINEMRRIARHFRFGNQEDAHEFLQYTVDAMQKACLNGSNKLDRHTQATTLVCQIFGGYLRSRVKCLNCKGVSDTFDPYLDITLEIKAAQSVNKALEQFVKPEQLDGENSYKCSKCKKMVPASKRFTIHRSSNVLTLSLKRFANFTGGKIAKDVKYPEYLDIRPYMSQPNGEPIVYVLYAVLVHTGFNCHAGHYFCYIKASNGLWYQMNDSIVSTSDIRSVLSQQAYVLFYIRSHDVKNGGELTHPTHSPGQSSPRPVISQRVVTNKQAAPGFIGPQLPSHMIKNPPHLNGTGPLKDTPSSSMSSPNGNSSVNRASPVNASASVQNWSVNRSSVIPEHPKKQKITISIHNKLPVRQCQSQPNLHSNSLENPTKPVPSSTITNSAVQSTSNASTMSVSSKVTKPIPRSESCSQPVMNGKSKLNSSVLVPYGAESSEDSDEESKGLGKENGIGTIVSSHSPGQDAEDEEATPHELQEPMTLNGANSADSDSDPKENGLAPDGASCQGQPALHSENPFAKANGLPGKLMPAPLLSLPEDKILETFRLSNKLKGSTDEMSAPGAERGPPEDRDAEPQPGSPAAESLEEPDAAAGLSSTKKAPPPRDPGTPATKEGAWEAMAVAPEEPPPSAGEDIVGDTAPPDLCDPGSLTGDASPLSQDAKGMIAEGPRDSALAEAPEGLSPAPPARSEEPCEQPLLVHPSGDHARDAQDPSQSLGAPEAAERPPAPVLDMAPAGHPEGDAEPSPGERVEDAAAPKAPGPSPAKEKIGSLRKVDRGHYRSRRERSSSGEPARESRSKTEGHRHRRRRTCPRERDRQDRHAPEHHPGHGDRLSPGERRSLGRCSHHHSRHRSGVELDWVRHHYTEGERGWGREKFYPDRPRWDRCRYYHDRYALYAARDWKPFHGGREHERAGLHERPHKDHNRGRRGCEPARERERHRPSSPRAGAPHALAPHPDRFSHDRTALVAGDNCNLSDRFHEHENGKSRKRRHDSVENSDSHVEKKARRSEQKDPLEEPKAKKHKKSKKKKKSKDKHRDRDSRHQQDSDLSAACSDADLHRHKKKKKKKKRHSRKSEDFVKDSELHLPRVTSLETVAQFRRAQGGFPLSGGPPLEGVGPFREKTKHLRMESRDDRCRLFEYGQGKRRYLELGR
# Outline: (§1)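 HEK293T lysate (495 µg per sample, in Tris/CHAPS/IGEPAL buffer with protease inhibitors) was exposed in triplicate for 3 h to fragment at 200 µM or to vehicle, then to Biotin-Ahx-Ub-VS at 0.5 µM final for 1 h. Labelled DUBs were enriched on NeutrAvidin, digested with LysC and trypsin, and analysed by diaPASEF LC-MS/MS. Spectronaut label-free quantities were normalised to the global median, and values are average log2 ratios of fragment over vehicle from an unpaired t-test. Only proteins with ≥2 unique peptides were used.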
# USP46 = USP46 (UniProt P62068)
# Outline: as §1
# USP47 = biological target: T2, USP47 (UniProt Q96K76)
# T2 sequence (whole entry): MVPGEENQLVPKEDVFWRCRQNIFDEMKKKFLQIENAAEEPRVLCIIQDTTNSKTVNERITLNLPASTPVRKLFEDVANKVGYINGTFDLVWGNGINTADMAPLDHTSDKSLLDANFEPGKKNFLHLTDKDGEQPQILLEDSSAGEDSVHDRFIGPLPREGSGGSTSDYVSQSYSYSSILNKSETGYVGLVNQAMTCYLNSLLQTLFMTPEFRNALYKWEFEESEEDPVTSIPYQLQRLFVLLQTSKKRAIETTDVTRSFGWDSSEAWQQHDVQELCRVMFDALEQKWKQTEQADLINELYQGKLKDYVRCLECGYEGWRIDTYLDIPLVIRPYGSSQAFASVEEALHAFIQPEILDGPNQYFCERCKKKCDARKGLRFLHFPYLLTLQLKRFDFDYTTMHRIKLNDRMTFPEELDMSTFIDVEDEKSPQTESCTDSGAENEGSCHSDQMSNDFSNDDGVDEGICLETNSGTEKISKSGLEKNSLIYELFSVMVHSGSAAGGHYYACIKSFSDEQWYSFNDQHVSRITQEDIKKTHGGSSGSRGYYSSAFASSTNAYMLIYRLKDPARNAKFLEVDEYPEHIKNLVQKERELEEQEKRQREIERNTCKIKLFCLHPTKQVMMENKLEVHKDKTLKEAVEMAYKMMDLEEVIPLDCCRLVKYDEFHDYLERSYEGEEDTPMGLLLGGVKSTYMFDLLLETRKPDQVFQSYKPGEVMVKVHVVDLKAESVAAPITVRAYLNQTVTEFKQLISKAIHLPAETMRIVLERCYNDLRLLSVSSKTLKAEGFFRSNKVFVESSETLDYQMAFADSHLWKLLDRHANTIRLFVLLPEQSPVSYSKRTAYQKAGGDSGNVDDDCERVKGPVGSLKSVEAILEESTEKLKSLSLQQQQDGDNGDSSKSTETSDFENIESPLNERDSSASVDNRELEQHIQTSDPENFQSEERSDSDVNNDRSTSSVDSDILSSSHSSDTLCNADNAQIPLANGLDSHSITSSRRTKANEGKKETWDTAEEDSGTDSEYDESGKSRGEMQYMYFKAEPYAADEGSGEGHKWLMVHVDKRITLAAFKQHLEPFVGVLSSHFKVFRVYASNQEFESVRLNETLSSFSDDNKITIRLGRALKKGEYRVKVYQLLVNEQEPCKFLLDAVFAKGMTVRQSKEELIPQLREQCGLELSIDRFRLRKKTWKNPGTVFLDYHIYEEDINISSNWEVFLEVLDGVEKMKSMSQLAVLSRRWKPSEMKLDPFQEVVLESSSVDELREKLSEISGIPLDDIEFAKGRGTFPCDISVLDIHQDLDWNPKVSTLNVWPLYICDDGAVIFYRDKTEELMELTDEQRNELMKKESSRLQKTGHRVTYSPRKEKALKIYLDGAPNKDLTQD
# Outline: as §1
# USP48 = biological target: T3, USP48 (UniProt Q86UV5)
# T3 sequence (whole entry): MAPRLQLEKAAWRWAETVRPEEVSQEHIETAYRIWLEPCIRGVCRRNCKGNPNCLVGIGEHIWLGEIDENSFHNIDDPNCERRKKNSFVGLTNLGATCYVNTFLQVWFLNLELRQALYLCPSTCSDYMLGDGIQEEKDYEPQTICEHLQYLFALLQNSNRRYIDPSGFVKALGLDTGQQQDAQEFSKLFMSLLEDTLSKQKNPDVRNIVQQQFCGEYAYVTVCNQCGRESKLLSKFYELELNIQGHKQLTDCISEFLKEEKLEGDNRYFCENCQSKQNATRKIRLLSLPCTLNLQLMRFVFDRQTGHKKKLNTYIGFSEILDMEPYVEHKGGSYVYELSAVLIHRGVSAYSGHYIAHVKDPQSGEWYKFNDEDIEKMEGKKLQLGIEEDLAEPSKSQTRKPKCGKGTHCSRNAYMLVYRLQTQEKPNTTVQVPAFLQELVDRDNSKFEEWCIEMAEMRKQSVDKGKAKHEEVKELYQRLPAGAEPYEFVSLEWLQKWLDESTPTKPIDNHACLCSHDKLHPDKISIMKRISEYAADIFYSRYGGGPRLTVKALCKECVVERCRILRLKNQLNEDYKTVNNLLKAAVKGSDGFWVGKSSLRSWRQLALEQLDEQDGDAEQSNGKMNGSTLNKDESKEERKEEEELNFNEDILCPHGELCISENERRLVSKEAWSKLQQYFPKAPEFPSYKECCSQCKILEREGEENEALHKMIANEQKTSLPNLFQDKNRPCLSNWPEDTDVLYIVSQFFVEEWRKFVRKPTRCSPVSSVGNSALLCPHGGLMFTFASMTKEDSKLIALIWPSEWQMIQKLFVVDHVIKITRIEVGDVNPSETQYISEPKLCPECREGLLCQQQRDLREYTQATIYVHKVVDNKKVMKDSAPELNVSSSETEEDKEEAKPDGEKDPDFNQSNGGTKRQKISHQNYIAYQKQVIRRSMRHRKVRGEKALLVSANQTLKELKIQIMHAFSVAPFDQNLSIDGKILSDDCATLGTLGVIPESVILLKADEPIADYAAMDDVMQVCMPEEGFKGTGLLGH
# Outline: as §1
# USP5 = biological target: T4, USP5 (UniProt P45974)
# T4 sequence (whole entry): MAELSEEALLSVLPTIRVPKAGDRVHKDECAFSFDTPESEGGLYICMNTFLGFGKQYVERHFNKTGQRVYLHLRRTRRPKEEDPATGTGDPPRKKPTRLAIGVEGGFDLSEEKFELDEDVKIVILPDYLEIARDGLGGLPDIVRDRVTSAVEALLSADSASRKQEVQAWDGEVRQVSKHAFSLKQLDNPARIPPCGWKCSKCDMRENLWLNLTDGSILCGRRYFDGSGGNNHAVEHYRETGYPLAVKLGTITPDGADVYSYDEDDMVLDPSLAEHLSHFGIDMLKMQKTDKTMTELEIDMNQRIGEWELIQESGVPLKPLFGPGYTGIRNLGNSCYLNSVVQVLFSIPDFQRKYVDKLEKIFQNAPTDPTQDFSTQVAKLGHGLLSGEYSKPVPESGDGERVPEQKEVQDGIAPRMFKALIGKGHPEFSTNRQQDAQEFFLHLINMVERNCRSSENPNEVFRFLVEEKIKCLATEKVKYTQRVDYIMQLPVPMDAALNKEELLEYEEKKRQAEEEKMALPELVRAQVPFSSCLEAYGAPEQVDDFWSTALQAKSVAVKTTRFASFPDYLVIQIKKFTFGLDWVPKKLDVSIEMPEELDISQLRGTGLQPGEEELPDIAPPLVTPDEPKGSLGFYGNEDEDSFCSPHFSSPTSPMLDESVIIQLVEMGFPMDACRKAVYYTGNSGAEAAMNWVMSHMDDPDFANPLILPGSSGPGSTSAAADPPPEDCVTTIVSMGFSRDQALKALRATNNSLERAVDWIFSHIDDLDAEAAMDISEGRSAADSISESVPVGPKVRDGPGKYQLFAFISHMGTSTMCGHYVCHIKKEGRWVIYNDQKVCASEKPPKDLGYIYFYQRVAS
# Outline: as §1
# USP54 = USP54 (UniProt Q70EL1)
# Outline: as §1
# USP7 = USP7 (UniProt Q93009)
# Outline: as §1
# USP8 = biological target: T5, USP8 (UniProt P40818)
# T5 sequence (whole entry): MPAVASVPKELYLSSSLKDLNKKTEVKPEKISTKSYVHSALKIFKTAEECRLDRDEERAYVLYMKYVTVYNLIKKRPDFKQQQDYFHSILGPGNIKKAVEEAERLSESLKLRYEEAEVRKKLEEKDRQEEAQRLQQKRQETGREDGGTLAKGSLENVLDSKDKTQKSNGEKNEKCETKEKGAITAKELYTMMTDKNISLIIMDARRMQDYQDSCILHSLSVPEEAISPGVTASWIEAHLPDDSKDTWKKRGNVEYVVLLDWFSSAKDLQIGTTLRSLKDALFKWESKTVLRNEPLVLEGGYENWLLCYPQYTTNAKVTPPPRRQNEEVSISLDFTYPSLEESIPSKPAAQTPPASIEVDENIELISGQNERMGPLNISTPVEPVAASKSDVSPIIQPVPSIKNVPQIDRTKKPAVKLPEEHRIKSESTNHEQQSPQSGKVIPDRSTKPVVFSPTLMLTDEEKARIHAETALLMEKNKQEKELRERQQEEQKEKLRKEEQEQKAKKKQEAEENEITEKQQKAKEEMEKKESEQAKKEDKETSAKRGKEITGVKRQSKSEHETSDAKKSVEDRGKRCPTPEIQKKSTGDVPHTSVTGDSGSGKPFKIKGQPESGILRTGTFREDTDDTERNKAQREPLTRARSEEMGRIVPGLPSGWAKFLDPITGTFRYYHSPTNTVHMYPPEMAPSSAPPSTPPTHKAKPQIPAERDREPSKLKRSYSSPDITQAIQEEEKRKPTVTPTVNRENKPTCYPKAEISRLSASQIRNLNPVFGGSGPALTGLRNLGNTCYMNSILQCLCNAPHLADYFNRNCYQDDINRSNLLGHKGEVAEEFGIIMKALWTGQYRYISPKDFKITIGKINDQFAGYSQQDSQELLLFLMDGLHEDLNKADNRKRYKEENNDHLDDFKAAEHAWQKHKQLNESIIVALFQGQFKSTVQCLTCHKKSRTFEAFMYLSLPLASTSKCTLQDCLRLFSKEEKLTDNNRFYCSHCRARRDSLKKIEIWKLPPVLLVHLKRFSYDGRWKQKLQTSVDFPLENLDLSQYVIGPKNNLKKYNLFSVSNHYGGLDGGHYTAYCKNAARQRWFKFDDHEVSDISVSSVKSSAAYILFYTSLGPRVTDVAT
# Outline: as §1
# USP9X = USP9X (UniProt Q93008)
# Outline: as §1
# UniProt O00487 = biological target: UniProt O00487
# Outline: as §1
# USP9X, sequence (Q93008 whole entry): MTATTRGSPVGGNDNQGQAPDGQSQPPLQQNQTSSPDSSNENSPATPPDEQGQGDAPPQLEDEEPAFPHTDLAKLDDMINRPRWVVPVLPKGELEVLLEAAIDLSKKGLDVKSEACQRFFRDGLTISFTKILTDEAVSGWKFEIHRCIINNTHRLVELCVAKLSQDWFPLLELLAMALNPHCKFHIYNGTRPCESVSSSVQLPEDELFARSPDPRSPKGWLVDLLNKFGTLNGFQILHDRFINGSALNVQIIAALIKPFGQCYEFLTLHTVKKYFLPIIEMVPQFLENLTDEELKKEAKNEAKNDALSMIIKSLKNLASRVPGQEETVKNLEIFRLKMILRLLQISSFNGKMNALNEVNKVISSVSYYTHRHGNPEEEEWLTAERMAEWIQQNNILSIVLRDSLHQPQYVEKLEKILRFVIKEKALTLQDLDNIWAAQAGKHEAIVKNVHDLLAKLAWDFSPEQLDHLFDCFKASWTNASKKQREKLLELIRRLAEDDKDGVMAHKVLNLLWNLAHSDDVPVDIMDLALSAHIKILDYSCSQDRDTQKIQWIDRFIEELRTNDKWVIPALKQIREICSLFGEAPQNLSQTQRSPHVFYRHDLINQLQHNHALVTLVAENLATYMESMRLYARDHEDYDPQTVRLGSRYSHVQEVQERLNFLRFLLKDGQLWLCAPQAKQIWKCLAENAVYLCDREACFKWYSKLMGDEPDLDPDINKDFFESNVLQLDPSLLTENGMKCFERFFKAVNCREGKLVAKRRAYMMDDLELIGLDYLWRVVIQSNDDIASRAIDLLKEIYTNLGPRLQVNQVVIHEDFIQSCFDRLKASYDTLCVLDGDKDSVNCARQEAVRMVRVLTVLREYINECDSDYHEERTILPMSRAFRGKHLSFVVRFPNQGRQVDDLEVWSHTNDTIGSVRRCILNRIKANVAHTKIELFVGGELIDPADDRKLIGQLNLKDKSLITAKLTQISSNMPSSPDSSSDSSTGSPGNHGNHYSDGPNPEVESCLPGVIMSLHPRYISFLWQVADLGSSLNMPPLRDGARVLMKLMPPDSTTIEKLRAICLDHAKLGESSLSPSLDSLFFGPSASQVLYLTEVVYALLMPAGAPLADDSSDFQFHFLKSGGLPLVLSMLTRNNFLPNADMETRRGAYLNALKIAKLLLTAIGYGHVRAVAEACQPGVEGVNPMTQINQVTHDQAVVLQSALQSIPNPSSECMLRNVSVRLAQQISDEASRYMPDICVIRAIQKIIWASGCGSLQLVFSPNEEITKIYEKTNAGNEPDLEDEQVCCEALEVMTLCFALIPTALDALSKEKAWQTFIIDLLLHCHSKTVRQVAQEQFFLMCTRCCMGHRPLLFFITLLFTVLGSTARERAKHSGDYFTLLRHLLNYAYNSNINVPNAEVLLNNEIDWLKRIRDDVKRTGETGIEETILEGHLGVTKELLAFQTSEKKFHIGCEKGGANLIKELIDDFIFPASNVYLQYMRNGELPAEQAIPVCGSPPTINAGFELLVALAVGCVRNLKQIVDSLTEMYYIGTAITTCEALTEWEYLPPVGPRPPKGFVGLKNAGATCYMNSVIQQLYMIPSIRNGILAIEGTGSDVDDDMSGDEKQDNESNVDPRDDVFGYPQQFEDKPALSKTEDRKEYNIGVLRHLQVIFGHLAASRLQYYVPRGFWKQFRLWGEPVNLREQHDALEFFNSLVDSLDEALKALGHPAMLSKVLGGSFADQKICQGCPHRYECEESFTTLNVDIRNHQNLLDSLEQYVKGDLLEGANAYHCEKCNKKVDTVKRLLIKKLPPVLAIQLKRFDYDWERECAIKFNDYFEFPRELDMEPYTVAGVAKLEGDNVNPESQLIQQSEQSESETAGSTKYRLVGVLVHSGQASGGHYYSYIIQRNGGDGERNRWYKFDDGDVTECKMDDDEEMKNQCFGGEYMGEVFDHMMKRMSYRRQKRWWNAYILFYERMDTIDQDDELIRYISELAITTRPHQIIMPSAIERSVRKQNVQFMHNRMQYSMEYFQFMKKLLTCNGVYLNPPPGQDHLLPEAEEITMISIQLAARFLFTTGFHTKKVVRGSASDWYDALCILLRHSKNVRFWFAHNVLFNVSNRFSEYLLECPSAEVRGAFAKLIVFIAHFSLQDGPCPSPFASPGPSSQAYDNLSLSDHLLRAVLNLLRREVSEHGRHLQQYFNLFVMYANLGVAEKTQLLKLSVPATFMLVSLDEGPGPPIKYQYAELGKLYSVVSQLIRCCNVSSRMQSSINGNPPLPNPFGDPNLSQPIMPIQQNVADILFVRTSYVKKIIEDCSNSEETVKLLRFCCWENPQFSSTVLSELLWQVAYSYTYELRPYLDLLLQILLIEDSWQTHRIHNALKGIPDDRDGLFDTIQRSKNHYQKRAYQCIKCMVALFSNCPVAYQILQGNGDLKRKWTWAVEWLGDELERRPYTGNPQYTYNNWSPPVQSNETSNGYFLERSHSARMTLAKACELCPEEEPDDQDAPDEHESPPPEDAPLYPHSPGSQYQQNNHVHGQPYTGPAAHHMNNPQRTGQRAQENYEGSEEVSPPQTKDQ
# UniProt O00487, sequence (O00487 whole entry): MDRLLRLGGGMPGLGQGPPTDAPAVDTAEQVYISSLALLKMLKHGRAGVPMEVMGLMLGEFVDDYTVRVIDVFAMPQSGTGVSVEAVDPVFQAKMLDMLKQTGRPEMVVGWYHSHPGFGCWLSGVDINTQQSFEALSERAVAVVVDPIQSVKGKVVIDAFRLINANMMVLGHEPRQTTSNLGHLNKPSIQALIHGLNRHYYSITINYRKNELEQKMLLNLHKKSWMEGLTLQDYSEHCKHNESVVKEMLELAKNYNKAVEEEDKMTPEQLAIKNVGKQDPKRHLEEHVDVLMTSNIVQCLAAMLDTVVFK
# USP46, sequence (P62068 whole entry): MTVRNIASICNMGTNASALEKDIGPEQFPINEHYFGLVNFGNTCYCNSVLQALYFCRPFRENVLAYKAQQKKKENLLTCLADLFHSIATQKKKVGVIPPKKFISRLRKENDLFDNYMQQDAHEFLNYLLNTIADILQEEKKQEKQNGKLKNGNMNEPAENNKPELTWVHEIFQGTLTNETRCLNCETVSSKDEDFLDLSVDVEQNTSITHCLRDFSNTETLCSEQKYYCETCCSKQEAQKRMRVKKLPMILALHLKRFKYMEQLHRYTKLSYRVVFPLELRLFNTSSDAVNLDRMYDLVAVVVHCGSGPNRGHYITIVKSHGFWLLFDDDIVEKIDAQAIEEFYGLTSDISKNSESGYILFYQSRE
# USP54, sequence (Q70EL1 whole entry): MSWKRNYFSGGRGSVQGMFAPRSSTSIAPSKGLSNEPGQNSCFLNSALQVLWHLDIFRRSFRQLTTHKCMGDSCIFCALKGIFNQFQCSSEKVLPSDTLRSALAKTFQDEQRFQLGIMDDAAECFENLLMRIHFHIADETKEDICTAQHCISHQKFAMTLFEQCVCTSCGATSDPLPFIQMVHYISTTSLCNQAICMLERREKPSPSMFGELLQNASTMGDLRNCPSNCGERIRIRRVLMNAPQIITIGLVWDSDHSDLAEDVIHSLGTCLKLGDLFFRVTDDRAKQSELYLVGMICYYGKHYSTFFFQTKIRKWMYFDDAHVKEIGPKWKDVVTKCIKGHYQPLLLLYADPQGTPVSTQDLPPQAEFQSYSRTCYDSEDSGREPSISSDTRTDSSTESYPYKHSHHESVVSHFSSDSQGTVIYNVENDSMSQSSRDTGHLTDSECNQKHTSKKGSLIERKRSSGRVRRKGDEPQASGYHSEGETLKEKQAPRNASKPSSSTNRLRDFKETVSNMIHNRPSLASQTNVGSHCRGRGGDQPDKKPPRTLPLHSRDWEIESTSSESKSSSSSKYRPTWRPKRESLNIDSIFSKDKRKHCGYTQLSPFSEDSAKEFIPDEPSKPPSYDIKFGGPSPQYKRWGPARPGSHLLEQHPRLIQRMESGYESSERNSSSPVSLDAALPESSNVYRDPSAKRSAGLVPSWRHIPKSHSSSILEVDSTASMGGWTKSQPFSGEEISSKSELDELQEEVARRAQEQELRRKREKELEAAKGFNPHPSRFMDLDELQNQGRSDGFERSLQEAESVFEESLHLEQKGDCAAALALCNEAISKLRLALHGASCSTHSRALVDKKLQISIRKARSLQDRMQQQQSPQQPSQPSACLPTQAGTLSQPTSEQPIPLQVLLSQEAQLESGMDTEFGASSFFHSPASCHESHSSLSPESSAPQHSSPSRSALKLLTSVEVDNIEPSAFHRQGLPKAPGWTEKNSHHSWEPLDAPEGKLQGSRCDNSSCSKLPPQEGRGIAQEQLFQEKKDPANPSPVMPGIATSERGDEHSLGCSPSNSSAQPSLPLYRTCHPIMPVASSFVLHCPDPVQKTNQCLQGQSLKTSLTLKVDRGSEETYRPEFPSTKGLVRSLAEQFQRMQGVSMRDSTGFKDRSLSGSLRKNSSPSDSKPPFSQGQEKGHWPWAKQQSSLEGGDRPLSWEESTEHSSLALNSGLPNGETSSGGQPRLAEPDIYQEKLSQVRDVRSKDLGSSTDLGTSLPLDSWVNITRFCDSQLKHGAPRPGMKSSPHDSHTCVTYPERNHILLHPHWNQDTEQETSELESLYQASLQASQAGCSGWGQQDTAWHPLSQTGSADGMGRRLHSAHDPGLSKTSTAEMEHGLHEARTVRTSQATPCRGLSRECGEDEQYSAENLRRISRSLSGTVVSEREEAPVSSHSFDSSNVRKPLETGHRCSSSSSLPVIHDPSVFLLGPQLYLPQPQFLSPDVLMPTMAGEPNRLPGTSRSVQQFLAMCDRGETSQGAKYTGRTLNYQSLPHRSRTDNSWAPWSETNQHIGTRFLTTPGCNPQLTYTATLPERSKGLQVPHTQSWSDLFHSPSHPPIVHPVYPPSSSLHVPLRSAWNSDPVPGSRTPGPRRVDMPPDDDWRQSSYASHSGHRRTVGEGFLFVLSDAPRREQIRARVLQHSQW
SMILES,log2 ratio of Biotin-Ahx-Ub-VS probe labelling (USP42),log2 ratio of Biotin-Ahx-Ub-VS probe labelling (USP46),log2 ratio of Biotin-Ahx-Ub-VS probe labelling (USP47),log2 ratio of Biotin-Ahx-Ub-VS probe labelling (USP48),log2 ratio of Biotin-Ahx-Ub-VS probe labelling (USP5),log2 ratio of Biotin-Ahx-Ub-VS probe labelling (USP54),log2 ratio of Biotin-Ahx-Ub-VS probe labelling (USP7),log2 ratio of Biotin-Ahx-Ub-VS probe labelling (USP8),log2 ratio of Biotin-Ahx-Ub-VS probe labelling (USP9X),log2 ratio of Biotin-Ahx-Ub-VS probe labelling (UniProt O00487)
O=C(CCl)N1CC2(CCOCC2)C1,-0.145,0.00462,0.0373,-0.152,0.362,0.355,-0.055,0.147,-0.238,-0.0916
CNC(=O)C1CCN(C(=O)CCl)CC1,0.308,0.0795,0.356,-0.0361,-0.203,0.32,-0.171,-0.00406,-0.107,0.144
O=C(CCl)N1CCN(C(=O)N2CCCCC2)CC1,0.232,-0.637,-0.616,-0.949,-1.13 (active),0.892,-1.12 (active),-0.843,-1.11 (active),-0.0311
